FLuc counter = inhibits or activates purified firefly luciferase, miR-21 counter-screen; P08659; purified FLuc, Km substrates, luminescence inhibition; Potency, µM (series often up to 57.5 µM), for inactives: top-dose activity change, negative = inhibition, usual class: inhibitors; 6.9% of 360,000 active;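 also: plate controls were vehicle for no effect and reference inhibitor for full effect; nearly all actives have a fitted effect of over 55% in size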
Target sequence (P08659 whole entry, looked up): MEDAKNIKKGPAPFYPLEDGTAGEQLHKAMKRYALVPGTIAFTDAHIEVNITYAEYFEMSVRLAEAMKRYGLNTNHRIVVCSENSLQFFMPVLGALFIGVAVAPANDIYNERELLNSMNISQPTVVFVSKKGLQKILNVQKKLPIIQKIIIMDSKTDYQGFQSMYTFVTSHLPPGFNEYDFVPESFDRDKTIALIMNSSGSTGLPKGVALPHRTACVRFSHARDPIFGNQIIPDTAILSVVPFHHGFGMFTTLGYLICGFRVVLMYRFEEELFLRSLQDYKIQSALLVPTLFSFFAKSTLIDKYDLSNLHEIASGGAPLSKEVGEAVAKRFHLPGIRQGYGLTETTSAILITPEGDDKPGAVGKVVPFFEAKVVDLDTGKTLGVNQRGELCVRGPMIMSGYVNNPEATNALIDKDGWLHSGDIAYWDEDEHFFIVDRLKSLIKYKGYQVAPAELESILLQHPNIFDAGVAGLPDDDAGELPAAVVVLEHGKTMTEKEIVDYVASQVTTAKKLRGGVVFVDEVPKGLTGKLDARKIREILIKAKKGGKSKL
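Biochemical qHTS of compounds, final roughly 60 µM downward over six points, against 10 nM purified firefly luciferase using Km concentrations of substrates (10 uM D-luciferin, 10 uM ATP) in Tris acetate pH 7.5 buffer; luminescence output.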
SMN2 splice up = increases expression of the SMN2 splice variant; HEK293 SMN2-luciferase splicing reporter, luminescence, 30-36 h; 2.8% of 210,000 active; Potency, µM (highest dose often 46.1 µM), for the others: top-dose activity change, positive = activation, actives largely listed as activators; AID 1458; also: % of control where 0% means no effect; nearly all actives have a fitted effect of over 55% in size
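HEK293 cells carry an SMN2 minigene-luciferase reporter in which exon 7 inclusion puts luciferase in frame. Cells were seeded at 2000 cells/well, attached for 10-12 hours, then exposed to compounds for 30-36 hours at 37C before ONE-Glo luminescence.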
ELG1 genotoxic = induces genotoxicity in HEK293T cells with luciferase-tagged ELG1 | HEK293T ELG1-luciferase reporter, luminescence, 16 h | Potency, µM (doses to about 46 µM), for inactives: top-dose activity change, positive = activation, hits mostly activators | 1.3% of 330,000 active | AID 504466; also: % of control where 0% means no effect; nearly all actives have a fitted effect of over 60% in size
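HEK293T cells expressing luciferase-tagged ELG1 were exposed to compound or DMSO vehicle for 16 hr at 37 °C and 5% CO2. Luciferase activity was then measured with ONE-Glo after 30 min at room temperature.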
NPC1 promoter act = NPC1 promoter activation; Huh7 NPC1 promoter luciferase reporter, 24 h; Potency, µM (top dose mostly 9.22 µM), without a hit: top-dose activation, most hits filed as activators; 2.4% of 320,000 active; also: % of control where 0% means no effect; nearly all actives have a fitted effect of over 60% in size
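NPC1 promoter–luciferase Huh7 cells; 24 h compound; luminescence.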
Rab9 promoter act = Rab9 promoter activation; 2.8% of 320,000 active; Huh7 Rab9 promoter-luciferase reporter, luminescence, 24 h; AID 485297; Potency, µM (doses to about 9.22 µM), without a hit: at the highest dose activation, negative = inhibition, actives largely listed as activators; also: % of control where 0% means no effect; nearly all actives have a fitted effect of over 60% in size
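Using Huh7 cells stably transfected with Rab9 promoter–luciferase, compounds were incubated 24 h at 37 °C, 5% CO2; luciferase luminescence was read 10 min after reagent addition.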
ELG1 repair inh = blocks ELG1-dependent DNA repair in HEK293T cells; HEK293T ELG1-luciferase reporter, luminescence, 16 h; DNA damage induced by 5-fluorouridine; Potency, µM (highest dose often 46.1 µM), for the others: at the top dose activity change, negative = inhibition, most hits filed as inhibitors; 2.3% of 330,000 active; AID 504467; also: % is scaled to controls: 0 for no effect and ±100 for the full control effect; nearly all actives have a fitted effect of over 55% in size
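In this reporter screen, reduction of luminescence relative to DMSO vehicle indicated activity. Compounds and 5-fluorouridine were added together to 2,000 cells per well, incubated for 16 hr at 37 °C, then developed with ONE-Glo.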
* marks the source's active call; other numbers are inactive results; ? = inconclusive; / = no result given; [ ] = dose if it differs, or a comment. This is a sample that favours compounds with a hit; in the whole collection about 9.2% have one here. Calls follow the shape of the dose curve; as a rule, active = well fitted curve in the direction sought with a large enough effect; inconclusive = small, poorly fitted or top-dose-only effect, or another doubt; inactive = no such curve, though single readings can be large; an effect the other way counts as inactive or inconclusive. Potency is read from the fitted curve at half-maximal effect.

SMILES	FLuc counter	SMN2 splice up	ELG1 genotoxic	NPC1 promoter act	Rab9 promoter act	ELG1 repair inh
COc1ccc2nc(-c3ccccc3)cc(C(=O)OCC(=O)N3CCCCC3)c2c1	21µM*	/	-8%	-3%	-1%	?
COC(=O)c1cc(NC(=O)/C=C/c2ccccc2)ccc1O	11µM*	/	7%	?	?	?
COc1ccc(NC(=O)c2cc(S(=O)(=O)N3CCOCC3)cn2C)cc1Cl	-19%	/	-6%	-3%	1%	9%
Nc1ccccc1NC(=O)NC(=O)c1ccccc1	11µM*	/	?	?	2.2µM*	?
Cc1cc(C(=O)Nc2ccc(Br)cc2)cs1	19µM*	/	6.5µM*	?	0.63µM*	?
CCOC(=O)N1CCN(c2ccc(C(=O)c3ccccc3)cc2F)CC1	21µM*	-25%	7%	?	27%	-12%
Cc1ccc(-c2cn(-c3ccccc3)c(=S)[nH]2)cc1C	12µM*	/	3.3µM*	1.1µM*	0.13µM*	?
NC(=O)c1ccccc1NC(=O)/C=C/c1ccccc1	6µM*	?	?	?	1.8µM*	?
COc1ccccc1C1CC(c2c(-c3ccccc3)c3cc(Cl)ccc3[nH]c2=O)=NN1S(C)(=O)=O (stereo not drawn)	3%	-39%	-6%	0%	-3%	?
COc1ccc(CCNC(=O)CCc2c(C)c3cc4c(C)coc4c(C)c3oc2=O)cc1OC	-13%	-12%	/	/	/	/
C/C(Cl)=C/CSc1nn2c(=O)c3ccccc3nc2s1	12µM*	27%	?	?	?	?
CN(C)c1ccc(C(C(=O)NCC2CCCO2)N(Cc2ccccc2)C(=O)c2snc(C(N)=O)c2N)cc1 (stereo not drawn)	0%	/	-12%	1%	0%	12µM*
COc1ccc(/C=N/NC(=O)CSc2ccccc2)cc1OC	12µM*	22%	-1%	2%	-6%	16%
Oc1ccc(/C=N/N=C/c2ccc(O)cc2)cc1	7.6µM*	-4%	4%	-2%	-15%	6%
N#Cc1c(NC(=O)CSc2nc(N)cc(=O)[nH]2)sc2c1CCCCCC2	-2%	-107%	-2%	-2%	-12%	?
CCn1cc(C(=O)O)c(=O)c2cc(F)c(N3CCN(C(=S)NC(=O)c4ccccc4F)CC3)cc21	1%	/	-4%	2%	-1%	?
COc1ccccc1CNC(=O)c1cccc(NC(=O)c2ccccc2)c1	?	-3%	-9%	1%	2%	?
N/C(=N\OC(=O)COc1ccc2ccccc2c1)c1ccccn1	?	-4%	6%	13%	22%	?
CC12CCC(=O)N1C(C(=O)N1CCN(S(=O)(=O)c3ccc(F)c(F)c3)CC1)CS2 (stereo not drawn)	0%	/	-6%	-1%	-2%	7%
CC(NC(=O)OCc1ccccc1)C(=O)Oc1cc2oc(=O)cc(-c3ccccc3)c2cc1Cl (stereo not drawn)	1%	-30%	-9%	3%	6%	21µM*
COc1cc(C(=O)O/N=C(\N)c2ccc([N+](=O)[O-])cc2)cc(OC)c1OC	5%	6%	7%	-4%	-2%	?
Cc1c(C(=O)Nc2ccc(F)cc2F)oc2c1-c1nn(Cc3c(F)cccc3Cl)cc1CC2	-14%	/	/	/	/	/
O=C(NCCc1ccccc1)C(=O)NCC(c1cccs1)S(=O)(=O)c1cccs1 (stereo not drawn)	-9%	/	/	/	/	/
CCOc1ccc(C(=O)Nc2nnc(SCC(=O)NCC3CCCO3)s2)cc1 (stereo not drawn)	0.3µM*	/	?	0.1µM*	?	?
O=C(/C=C/c1ccc(-c2ccccc2[N+](=O)[O-])o1)c1ccco1	19µM*	9%	2%	2%	?	2%
SMILES	FLuc counter	SMN2 splice up	ELG1 genotoxic	NPC1 promoter act	Rab9 promoter act	ELG1 repair inh
O=S(=O)(c1ccccc1)N1CCC2(CC1)CN(c1ccncc1)C2	/	-24%	/	/	/	/
COc1ccc(-c2ccc3c(N)c(C(=O)Nc4cccc(C)c4)sc3n2)cc1	1%	1.8µM*	/	/	/	/
COc1ccc(-c2nc3ccccc3s2)cc1NC(=O)c1cccc([N+](=O)[O-])c1C	3.4µM*	11µM*	/	/	/	/
CC(=O)Nc1ccc(NC(=O)c2oc3ccc4c(c3c2C)C(=O)CC(C)(C)O4)cc1	8.5µM*	/	/	/	/	/
COc1ccc(-c2ccc(-c3nnn(CC(=O)N4CCOCC4)n3)cc2)cc1	0.38µM*	?	?	3.2µM*	2.8µM*	?
Cc1cccc(NC(=O)CNC(=O)c2ccc3c(c2)OCO3)n1	-13%	/	2%	-1%	-2%	-1%
COC(=O)C1CCN(CC(=O)Nc2cc(C)c3c(=O)oc4ccccc4c3n2)CC1	-7%	-5%	/	/	/	/
Cc1cc(O)c2c(c1O)C(=O)C(O)=C(O)C2=O	/	-9%	/	/	/	/
COc1cc(/C=C2/C(=N)N3C(=NC2=O)SN=C3S(C)(=O)=O)ccc1OC(=O)c1ccco1	11µM*	/	0%[9.26 µM]	1%	5%	?
CC(Nc1oc(-c2ccccc2)nc1-c1ccc(C(F)(F)F)cc1)c1ccccc1 (stereo not drawn)	/	3%	/	/	/	/
Cc1ccc(-c2cc(C(=O)N/N=C/c3c[nH]c4ccccc34)[nH]n2)cc1	11µM*	-6%	-1%	-19%	-17%	-8%
CCCCCC(=O)Nc1cccc(C2=NOC3(C2)C[C@@H](C(N)=O)N(C(=O)c2cc([N+](=O)[O-])cc([N+](=O)[O-])c2)C3)c1 (stereo partly drawn)	?	/	-2%	-8%	0%	-2%
COCCNC(=O)c1cnn2c1NC(c1ccco1)CC2C(F)(F)F (stereo not drawn)	-1%	11%	2%	-5%	0%	1%
Cc1ccc(-c2csc(N=C(N)N)n2)c(C)c1	?	/	5%	12%	13%	0%

Screening data: PubChem, National Center for Advancing Translational Sciences (NCATS)
